Compound activity as filed in PubChem.
uPA surface inh – qHTS for Inhibitors of Cell Surface uPA Generation. AID 540303, 2011. Potency, µM (series often up to 38.3 µM), actives largely listed as inhibitors. actives 0.31% (n = 330,000). cell surface uPA generation assay, qHTS; active means well fitted inhibition curve with a large enough effect; inconclusive means small, poorly fitted or top-dose-only effect; inactive means no such curve, though single readings can be large or run the other way; tested in mouse RAW 264.7 cells; further: nearly all actives have a fitted effect of over 55% in size
miR-21 act – qHTS Assay for Modulators of miRNAs and/orActivators of miR-21. Potency, µM (top dose mostly 38.3 µM), hits mostly activators. 340,000 tested, under 10 active. HeLa miR-21 FLuc reporter, luciferase, 48 h;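 further: miR-21 action dims this reporter so a rising signal means less miR-21 action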
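HeLa cells stably expressing CMV-driven firefly luciferase with a downstream miR-21 binding sequence, endogenously expressing miR-21, were treated with titrations (up to about 40uM final) for 48 hours at 37 degree Celsius. Luciferase luminescence was read after lysis.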
TDP1 cell CPT – qHTS for Inhibitors of human tyrosyl-DNA phosphodiesterase 1 (TDP1): qHTS in cells in presence of CPT; chicken DT40 Tdp1-/-;hTDP1 cells + 20 nM CPT, ATP luminescence, 48 h; Potency, µM (titrated, usually from 46.2 µM), hits mostly inhibitors; actives 12% (n = 420,000); further: nearly all actives have a fitted effect of over 55% in size
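Chicken DT40 Tdp1-/- cells stably complemented with human TDP1 were seeded at 400 cells/well in medium containing 20 nM camptothecin, exposed to pin-transferred compounds, and grown at 37 °C for at least 48 hr. Viability was read as ATP luminescence.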
DT40 TDP1 no CPT – qHTS for Inhibitors of human tyrosyl-DNA phosphodiesterase 1 (TDP1): qHTS in cells in absence of CPT; DT40 Tdp1-/- hTDP1 cells, no CPT, ATP luminescence, 48 h; actives 15% (n = 420,000); AID 686978, 2013; Potency, µM (highest dose often 46.2 µM), hits mostly inhibitors; further: nearly all actives have a fitted effect of over 55% in size
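A cellular qHTS used chicken DT40 cells lacking endogenous Tdp1 but carrying stably transfected human TDP1. Compounds were applied without camptothecin, and cell growth kinetics were judged by ATP-dependent luminescence after ≥48 hr.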
TDP1 inh – qHTS Assay for Inhibitors of Tyrosyl-DNA Phosphodiesterase (TDP1). recombinant TDP1, AlphaScreen DNA substrate cleavage. Potency, µM (titrated, usually from 130 µM), actives largely listed as inhibitors. actives 0.28% (n = 350,000); further: nearly all actives have a fitted effect of over 40% in size
Target sequence (Q9NUW8 whole entry, looked up): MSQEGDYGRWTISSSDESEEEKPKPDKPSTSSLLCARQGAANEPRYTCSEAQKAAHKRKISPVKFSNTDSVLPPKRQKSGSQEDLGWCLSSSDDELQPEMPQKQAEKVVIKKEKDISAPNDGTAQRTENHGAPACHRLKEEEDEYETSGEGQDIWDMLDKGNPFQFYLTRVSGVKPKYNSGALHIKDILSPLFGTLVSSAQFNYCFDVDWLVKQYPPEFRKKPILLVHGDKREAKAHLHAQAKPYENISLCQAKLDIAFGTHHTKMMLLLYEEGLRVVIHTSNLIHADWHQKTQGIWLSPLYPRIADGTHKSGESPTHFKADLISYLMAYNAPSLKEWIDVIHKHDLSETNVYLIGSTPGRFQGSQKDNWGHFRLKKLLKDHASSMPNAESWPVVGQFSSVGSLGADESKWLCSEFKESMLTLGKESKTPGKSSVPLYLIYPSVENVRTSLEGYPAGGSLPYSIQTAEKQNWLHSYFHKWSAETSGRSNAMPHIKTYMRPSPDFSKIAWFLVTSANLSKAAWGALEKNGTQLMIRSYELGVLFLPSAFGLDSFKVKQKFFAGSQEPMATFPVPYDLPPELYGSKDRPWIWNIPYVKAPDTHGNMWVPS
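Recombinant E. coli-expressed Tdp1 (1 nM) preincubated with compound 15 min at RT, then 5'-biotin/3'-phosphotyrosine-FITC DNA substrate (15 nM) added for 5 min. AlphaScreen beads (10 ug/ml) added, 10 min RT; tyrosine-FITC cleavage read as signal loss.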
Numbers stand for hits; . = inactive; ? = inconclusive; / = not tested or not shown; [ ] = dose if it differs, or a comment. The list is not random: actives were taken first. Their share in the collection is about 16%. Unless noted, the call rests on the fitted dose curve; in most records, active means well fitted curve in the direction sought with a large enough effect; inconclusive means small, poorly fitted or top-dose-only effect, or another doubt; inactive means no such curve, though single readings can be large; an effect the other way counts as inactive or inconclusive.

SMILES | uPA surface inh | miR-21 act | TDP1 cell CPT | DT40 TDP1 no CPT | TDP1 inh
O=S(=O)(Cc1ccccc1)N1CCCCC1 | . | . | . | . | .
O=C(COC(=O)C1COc2ccccc2O1)c1ccccc1 (configuration not stated) | / | / | . | . | /
CC(C)(C)C(=O)Nc1ccc(C(=O)Nc2cc(NC(=O)c3ccc(NC(=O)C(C)(C)C)cc3)cc(C(=O)O)c2)cc1 | . | . | . | . | /
Cc1cc(C)cc(NC(=O)CSc2nnc(-c3ccccc3C)o2)c1 | / | . | . | . | .
Cc1cc(C)cc(N(C(=O)c2snc(C(N)=O)c2N)C(C(=O)NCC2CCCO2)c2ccc(C)o2)c1 (configuration not stated) | . | . | ? | 21µM | .
COCC1CCCCN1C(=O)C1CCN(c2nc(-c3ccccc3)nc3c2CCC3)CC1 (configuration not stated) | . | . | 18µM | 15µM | .
Cc1nn(-c2ccc(F)cc2)c(Cl)c1/C=N/NC(=O)c1cccs1 | . | . | ? | ? | 79.4µM
CCOc1ccc(-n2ccc(=O)c(C(=O)Nc3ccc(S(=O)(=O)N4CCOCC4)cc3)n2)cc1 | . | . | . | . | .
Cc1ccc([C@H]2C[C@@H](n3cc(COC(=O)c4ccccc4)nn3)[C@H](O)CN2C(=O)C2CCCCC2)cc1 | / | / | ? | 20.6µM | /
O=C(CN(Cc1ccc2c(c1)OCO2)C(=O)CNC(=O)c1ccco1)NC1CCCCC1 | . | . | . | . | .
Cc1c(NC(=S)N2CCN(c3ccc(F)cc3)CC2)c(=O)n(-c2ccccc2)n1C | . | . | . | . | .
CCC(c1nnnn1Cc1ccccc1)N1CCN(C/C=C/c2ccccc2)CC1 (configuration not stated) | / | / | ? | 14.6µM | /
O=C(CCc1ccccc1)Nc1ccc(NS(=O)(=O)c2ccccc2)cc1 | . | . | . | ? | /
CC(C)Cc1nnc(NC(=O)CCC(=O)Nc2ccc(Cl)cc2)s1 | . | . | . | . | .
COc1ccc(-c2cc(C(=O)N3CCCC3)no2)cc1 | . | . | . | ? | .
CC(C)(C)C(=O)N1CCN(S(=O)(=O)c2ccc3c(c2)OCCCO3)CC1 | . | / | ? | 18µM | .[0.505 µM]
CCN1CCc2c(sc(-n3cccc3)c2C(C)NC(=O)Nc2ccccc2C)C1 (configuration not stated) | / | . | ? | 23.1µM | .
O=C(O)c1ccc2c(c1)C(=O)N(c1cc([N+](=O)[O-])ccn1)C2=O | . | . | . | . | /
CC1CCCCN1CCCNC(=O)c1cc(Sc2ccc(Cl)cc2)nc2ccccc12 (configuration not stated) | / | . | 18µM | 21µM | .
COc1ccc(OC)c(Nc2nc(NCc3ccco3)c3ccccc3n2)c1 | . | . | ? | 23µM | /
CCOC(=O)N1CCC(NC(=O)c2cnn3c(C(F)(F)F)cc(-c4cccc(OC)c4)nc23)CC1 | . | . | 13µM | 16µM | .
O=C(CN1C(=O)/C(=C\c2ccccc2Cl)Sc2ccccc21)NCCCN1CCOCC1 | . | . | ? | ? | .
Cc1ccc(NC(=O)C2CCN(S(=O)(=O)c3cccs3)CC2)cc1C | . | . | . | ? | .
COc1ccc2oc(-c3ccccc3)c(C(=O)N(C)C)c2c1 | . | . | ? | ? | .
O=C(CCCC(=O)NCC1CCCO1)NCC1CCCO1 (configuration not stated) | . | . | . | . | .
SMILES | uPA surface inh | miR-21 act | TDP1 cell CPT | DT40 TDP1 no CPT | TDP1 inh
O=C(Nc1ccc(N2CCOCC2)c(Cl)c1)c1cc2ccccc2o1 | . | . | 14.6µM | 20.6µM | .
C=C(C)COc1ccc(-c2[nH]ncc2Oc2ccccc2OCC)c(O)c1 | . | . | ? | . | .
COc1ccc(NC(=O)/C(C#N)=C\c2ccc(-c3cccc(C(=O)O)c3C)o2)cc1 | . | . | ? | 4.6µM | /
Cc1cccc(-n2c(=S)[nH]c3sc4c(c3c2=O)CCc2ccccc2-4)c1 | . | . | 9.2µM | 6.5µM | .
CC(=O)NCCOc1nc(N2CCCCC2)nc(N2CCCCC2)n1 | . | . | . | 14.6µM | .
CC(C)N(C(=O)COC(=O)CCC(=O)c1cccs1)c1ccccc1 | . | / | . | . | .
Nc1nc(CSc2nc3ccccc3[nH]2)cs1 | . | . | ? | . | .
NC(=O)c1ccc(-n2nnnc2SCC(=O)Nc2ccccc2F)cc1 | . | . | . | . | /
CCCCCCNC(=O)CC(c1ccccc1)c1cc(Br)ccc1O (configuration not stated) | . | ? | ? | 26µM | .
Cc1ccc2c(c1)-c1c(cnn1CC(=O)Nc1ccccc1N1CCN(C)CC1)CO2 | . | . | ? | ? | .
CCC(C(=O)O)c1ccccc1 (configuration not stated) | / | / | . | . | .
OC(c1ccc(F)c(F)c1)c1nc(-c2cncnc2)cs1 (configuration not stated) | / | / | . | ? | /
O=C(O)c1ccc(-n2ccnc2)c([N+](=O)[O-])c1 | . | . | . | . | .
CC1=C(C#N)C(C(F)(F)F)(C(F)(F)F)N=C(c2ccco2)N1 | . | . | ? | 16µM | .
O=C(Nc1nnc(C2=COCCO2)o1)c1cccc(C(F)(F)F)c1 | . | . | 26µM | 15µM | .
O=C(Nc1nccs1)c1ccc(-c2cccc([N+](=O)[O-])c2)o1 | . | . | . | ? | .
Cn1c(N)c(C(=O)COC(=O)COc2ccccc2C#N)c(=O)n(C)c1=O | . | . | . | . | .
CC1(C)CC(=O)C2=C(C1)NC(Nc1nc3ccccc3o1)=NC2c1ccccc1 (configuration not stated) | / | / | 2.8µM | 2.8µM | .
CCCNC(=O)CSc1c(CCC)cnc2c1c(=O)n(C)c(=O)n2C | / | . | . | . | .
